Reference: PubChem BioAssay AID677 (Vanderbilt High Throughput Screening Facility, 2007)
The whole screen tested about 1,700 compounds, of which about 720 (42%) were called active. So high a share suggests a set chosen from earlier hits. A selection follows. Unmarked numbers belong to inactive results.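 The calls were made as follows: active = calcium response below the same-plate mean of wells given acetylcholine alone at its 80%-effect dose, minus 3 SD; inactive = the rest.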

These compounds were tested against Muscarinic acetylcholine receptor M1 (Rattus norvegicus) (UniProt P08482) (assay: rat M1 muscarinic receptor antagonists, confirmation, CHO cells, Fluo-4 calcium, duplicate (AID 677;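 also: raw fluorescence intensity difference in arbitrary instrument units and not normalized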)). Details: ACh EC80 antagonism, at 10 µM, hits give low values.
Muscarinic acetylcholine receptor M1 (Rattus norvegicus), sequence (P08482 whole entry, looked up): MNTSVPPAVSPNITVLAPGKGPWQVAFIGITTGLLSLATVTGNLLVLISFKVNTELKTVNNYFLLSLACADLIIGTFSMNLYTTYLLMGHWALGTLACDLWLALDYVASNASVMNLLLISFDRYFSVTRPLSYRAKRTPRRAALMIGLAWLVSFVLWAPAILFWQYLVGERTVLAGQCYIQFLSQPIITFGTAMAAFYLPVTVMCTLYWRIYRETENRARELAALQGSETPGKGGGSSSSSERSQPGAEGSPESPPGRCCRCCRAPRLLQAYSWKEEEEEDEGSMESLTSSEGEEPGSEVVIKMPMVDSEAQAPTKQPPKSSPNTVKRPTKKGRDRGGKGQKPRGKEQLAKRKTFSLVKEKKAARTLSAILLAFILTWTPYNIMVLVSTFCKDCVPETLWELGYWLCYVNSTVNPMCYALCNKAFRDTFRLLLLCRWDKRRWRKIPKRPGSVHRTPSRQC

Structure (SMILES) | calcium response (max-min fluorescence)
CCC/C(O)=C1\C(=O)CC(C)(C)CC1=Nc1ccccc1OC | 647
CC1CCCC(C)N1CCCNC(=O)c1cc2c(=O)n(C)c3ccccc3c2n1C (centres undefined) | 487
O=C(CCCN1C(=O)CSc2ncccc21)N1CCN(c2cccc(C(F)(F)F)c2)CC1 | 462 (active)
CCOC(=O)N1CCN(CC(=O)Nc2cc(C)nn2-c2nc3ccccc3s2)CC1 | 645
O=C(NC1=NCCS1)c1ccc(Cl)s1 | 680
CC1(C)CN=C(N2CCN(c3ncnc4sc5c(c34)CCCC5)CC2)S1 | 344 (active)
CCOC(=O)c1c(-c2ccc(C)cc2C)csc1NC(=O)CSc1nnnn1C | 519
CN(C)CCOC(=O)C(c1ccccc1)C1(O)CCCC1 (centres undefined) | 17.7 (active)
COC(=O)c1ccc(NC(=O)CN(c2ccc(C)cc2)S(=O)(=O)c2c(C)n[nH]c2C)cc1 | 538
O=C1NC(Nc2nc3ccccc3s2)(C(F)(F)F)C(=O)N1C1CCCCC1 (centres undefined) | 339 (active)
CCC(=O)c1ccc(OCC(O)CN2CCN(c3cccc(C(F)(F)F)c3)CC2)cc1 (centres undefined) | 531
CCCCOc1ccc(C(C)(O)CCN2CCOCC2)cc1 (centres undefined) | 448 (active)
CC12CN(Cc3ccccc3)CC(C)(CN(Cc3ccccc3)C1)C2=NO | 113 (active)
CC(C)(C)n1nnnc1C(c1cccs1)N(Cc1cccnc1)CC1CCCO1 (centres undefined) | 380 (active)
CCN(CCCCOC(=O)c1ccc(OC)c(OC)c1)C(C)Cc1ccc(OC)cc1 (centres undefined) | 18.8 (active)
COc1ccccc1OCCOc1ccc(/C=N/n2cnnc2)cc1 | 587
COc1cc(Cl)c(C)cc1NC(=O)CSc1nnc(-c2ccco2)n1CC(C)C | 533
O=C(c1ccc(-n2cnnn2)cc1)N1CCN(C(c2ccccc2)c2ccccc2)CC1 | 100 (active)
CCC(C)(NC(=O)c1ccccn1)C(=O)NC1CCCCC1 (centres undefined) | 623
O=S(=O)(c1ccc(OCC(O)CN2CCN(c3ccccc3Cl)CC2)cc1)N1CCOCC1 (centres undefined) | 515 (active)
CN(C)[C@@H]1C(=O)C(C(N)=O)=C(O)[C@@]2(O)C(=O)C3=C(O)c4c(O)ccc(Cl)c4[C@@H](O)[C@H]3C[C@@H]12 | 610
Cc1ccc(-c2csc3nnc(SCC(=O)NCc4ccco4)n23)cc1 | 620
CCCCCOC(=O)NCCOC(=O)Nc1ccc(C(=O)OCC)cc1 | 655
c1ccc(-c2cc(-c3nnc4sc(-c5ccccn5)nn34)[nH]n2)cc1 | 437 (active)
COCCN(C(=O)CCC(=O)Nc1ccccn1)C(C(=O)NCCC(C)C)c1ccc(OC)cc1 (centres undefined) | 575
CCOC(=O)N1CCN(C(=O)C2CCCN(c3ncnc4c3sc3cccc(F)c34)C2)CC1 (centres undefined) | 126 (active)
O=C(c1ccc(S(=O)(=O)N2CCOCC2)cc1)N1CCN(c2ccccc2)CC1 | 556

Structure (SMILES) | calcium response (max-min fluorescence)
O=C(C(c1ccccc1)c1ccccc1)N1CCN(CC(O)COc2ccccc2)CC1 (centres undefined) | 490 (active)
CCOC(=O)C1=C(CC)Nc2ccccc2N=C1NC(=O)c1cccc(S(=O)(=O)N2CCCC2)c1 | 466 (active)
CSc1nnc2c(n1)OC(c1ccsc1)N(C(C)=O)c1ccccc1-2 (centres undefined) | 250 (active)
CCC(C(=O)OCCN(CC)CC)c1ccccc1 (centres undefined) | 24 (active)
CCOC(=O)c1[nH]c2ccc(OC)cc2c1NC(=O)CCN1CCN(Cc2ccccc2)CC1 | 218 (active)
COc1ccc(S(=O)(=O)Nc2ccc3c(c2)OCO3)cc1Cl | 516
C=C(C)Cn1c(N2CCCC2)nc2c1c(=O)[nH]c(=O)n2C | 505
CCOc1ccccc1C(=O)NCCCn1ccnc1 | 665
CCOC(=O)N1CCN(C(=O)C2CCN(c3ncnc4c3sc3cccc(F)c34)CC2)CC1 | 468 (active)
N#CC(C(=O)c1ccc(S(=O)(=O)N2CCCCCC2)cc1)c1nc2ccccc2[nH]1 (centres undefined) | 689
Cc1nc2ccccc2c2oc(C(=O)NCCCN3CCC(C)CC3)cc12 | 498 (active)
O=C(Nc1ccncc1)c1c(F)cccc1F | 653
Cn1c(CCN2CCCCCC2)nc2cc(NC(=O)Nc3ccccc3)ccc21 | 252 (active)
COc1ccc(-c2nnn(Cc3nc(N)nc(N4CCCCC4)n3)n2)cc1 | 539
CC1=Nn2c(nnc2-c2ccccc2)SC1 | 675
CCCCN(CCCC)C(=O)CCS(=O)(=O)c1ccc2c(c1)n(C)c(=O)c(=O)n2C | 581
COC(=O)c1ccc(C2C3=C(Nc4nnnn42)c2ccccc2OC3)cc1 (centres undefined) | 596
COC(CCN(C)C)(c1ccccc1)c1ccccc1 | 226 (active)
CCN1C(=O)/C(=C2\SC(N3CCCCC3)=NC2=O)c2ccccc21 | 460
COc1cc(OC)c(C(=O)NC2CC(C)(C)NC(C)(C)C2)cc1OC | 510
CCOC(=O)N1CCN(S(=O)(=O)c2cc(Br)cc3c2N(C(=O)C2CC2)CC3)CC1 | 646
CCC1(C)Cc2c(sc3nc4n(c(=O)c23)CCCS4)CO1 (centres undefined) | 471
Cc1cc(C)n(-c2nc(SCC(=O)N3CCCC3)c3c4c(sc3n2)CCCC4)n1 | 466
O=C(NCC(F)(F)F)Nc1nnc(C(F)(F)F)s1 | 552
COc1cccc(OCCOc2cccc(/C=N/n3cnnc3)c2)c1 | 588
CC1(C)Cc2c(sc3nc4n(c(=N)c23)CCCCC4)CO1 | 398
CCOC(=O)C1CCN(Cc2coc3ccc(Cl)cc3c2=O)CC1 | 351 (active)
